“And” between values parts separate entries of the source, which are not always exact repeats. Equal values may be shown once. Records with an inconclusive call do not appear. The source holds several records for some structures; these can differ, active in one and inactive in another. The source made the active and inactive calls. How the source made its calls, unless noted: active means hit-call score of the fitted dose curve at least 0.9, where 1 is the maximum; inactive means score below 0.9.
Key:
[1] = BSK_4H_Eotaxin3: BioMAP Diversity Plus: 4H Assay for Eotaxin 3 Biomarker Activity (AID 2283000); details: primary human endothelial cells (HUVEC); actives raise or lower the signal;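 on outcome: CCL26 protein level quantified by ELISA in parallel with SRB cytotoxicity check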
Method in brief: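 Human umbilical vein endothelial cells (BSK_4H system) dosed with test chemical; Eotaxin-3 (CCL26) measured by ELISA 24 h after dosing. Bidirectional curve fitting relative to DMSO negative control as baseline.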

[2] = molecular target: human Peroxisome Proliferator-activated Receptor delta (PPARd), PPARD (gene 5467) (UniProt Q03181); assay: ATG_PPARd_TRANS: Attagene TRANS-FACTORIAL HepG2 Assay for human Peroxisome Proliferator-activated Receptor delta (PPARd) (AID 2283002; active means hit-call score of the fitted dose curve at least 0.9, where 1 is the maximum)
Method in brief: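 HepG2 cells transiently transfected with multiplexed GAL4-UAS reporter units and exogenous chimeric NR-Gal4 proteins; 24 h compound exposure. Reporter mRNA measured by RT-PCR, 6-FAM labelling, HpaI digestion and capillary electrophoresis; gain of signal versus DMSO.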

[3] = read-out: Intercellular Adhesion Molecule 1 (ICAM1), ICAM1 (gene 3383); assay: BSK_3C_ICAM1: BioMAP Diversity Plus: 3C Assay for Intercellular Adhesion Molecule 1 (ICAM1) Biomarker Activity (AID 2283003); details: primary human endothelial cells (HUVEC); actives raise or lower the signal
Method in brief: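 HUVEC primary cells stimulated under 3C conditions; ICAM1 measured by ELISA 24 h after compound dosing. Curves fitted bidirectionally against the DMSO baseline. Overt cytotoxicity checked by SRB staining of parallel cultures.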

[4] = BSK_3C_Proliferation: Cell Proliferation Assessment in the BioMAP Diversity Plus: 3C Assay (AID 2283006); details: primary human endothelial cells (HUVEC);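 on AC50: potency may reflect either rise or fall in cell number versus DMSO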
Method in brief: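 Subconfluent HUVEC (3C system) cultured with chemical; relative cell number read at 48 h by sulforhodamine B total-protein staining (0.1% SRB after 10% TCA fixation, 560 nm). Bidirectional fit relative to DMSO.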

[5] = molecular target: Peroxisome proliferator-activated receptor gamma (Homo sapiens) (UniProt P37231); assay: ATG_PPARg_TRANS: Attagene TRANS-FACTORIAL HepG2 Assay for human Peroxisome Proliferator-activated Receptor-gamma (PPARg) (AID 2283007; active means hit-call score of the fitted dose curve at least 0.9, where 1 is the maximum)
Method in brief: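 Multiplexed reporter transcription units in HepG2, 24 h dosing, reporter transcripts quantified by fluorescent RT-PCR and capillary electrophoresis. Increase over DMSO scored.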

[6] = molecular target: Nuclear receptor subfamily 1 group I member 2 (Homo sapiens) (UniProt O75469); assay: ATG_PXR_TRANS: Attagene TRANS-FACTORIAL HepG2 Assay for human Pregnane X Receptor (PXR) (AID 2283008; active means hit-call score of the fitted dose curve at least 0.9, where 1 is the maximum)
Method in brief: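 HepG2 cells transiently transfected with multiple reporter units, here a PXR-GAL4 chimera driving a GAL4-UAS reporter; 24 h compound exposure. Reporter mRNA measured by RT-PCR, FAM labelling and capillary electrophoresis; gain of signal fitted against DMSO baseline.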

[7] = molecular target: human RAR-related Orphan Receptor gamma (RORg), RORC (gene 6097) (UniProt P51449); assay: ATG_RORg_TRANS: Attagene TRANS-FACTORIAL HepG2 Assay for human RAR-related Orphan Receptor gamma (RORg) (AID 2283011; active means hit-call score of the fitted dose curve at least 0.9, where 1 is the maximum)
Method in brief: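 Reporter transcripts from a transfected RORg-GAL4 chimera in HepG2 cells were quantified 24 h after dosing by RT-PCR, 6-FAM labelling, HpaI digestion and capillary electrophoresis; increases over DMSO baseline were fitted.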

[8] = molecular target: Retinoic acid receptor RXR-alpha (Homo sapiens) (UniProt P19793); assay: ATG_RXRa_TRANS: Attagene TRANS-FACTORIAL HepG2 Assay for human Retinoid X Receptor alpha (RXRa) (AID 2283012; active means hit-call score of the fitted dose curve at least 0.9, where 1 is the maximum)
Method in brief: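 HepG2 cells transiently transfected with GAL4-UAS reporter units and chimeric RXRa-Gal4 protein, treated 24 h. Reporter mRNA measured by RT-PCR, fluorescent labelling, HpaI digestion and capillary electrophoresis. Induction fitted against DMSO.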

[9] = molecular target: human Retinoid X Receptor beta (RXRb), RXRB (gene 6257) (UniProt P28702); assay: ATG_RXRb_TRANS: Attagene TRANS-FACTORIAL HepG2 Assay for human Retinoid X Receptor beta (RXRb) (AID 2283013; active means hit-call score of the fitted dose curve at least 0.9, where 1 is the maximum)
Method in brief: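 HepG2 cells were transiently transfected with multiplexed GAL4-UAS reporters and a chimeric RXRb-Gal4 construct, then exposed for 24 h. Reporter mRNA was quantified by RT-PCR, FAM labeling, HpaI digestion and capillary electrophoresis; gain of signal was scored against DMSO.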

[10] = read-out: Interleukin-1 alpha (IL1a), IL1A (gene 3552); assay: BSK_BE3C_IL1a: BioMAP Diversity Plus: BE3C Assay for Interleukin-1 alpha (IL1a) Biomarker Activity (AID 2283016); details: primary human bronchial epithelial cells; actives raise or lower the signal
Method in brief: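 Human primary bronchial epithelial cells, 24 h chemical exposure; IL-1a quantified by ELISA, fitted bidirectionally against DMSO. Cytotoxicity assessed in parallel by SRB total-protein staining at the time of measurement.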

[11] = read-out: Monocyte Chemoattractant Protein-1 (MCP1), CCL2 (gene 6347); assay: BSK_3C_MCP1: BioMAP Diversity Plus: 3C Assay for Monocyte Chemoattractant Protein-1 (MCP1) Biomarker Activity (AID 2283017); details: primary human endothelial cells (HUVEC); actives raise or lower the signal
Method in brief: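 MCP-1 was measured by ELISA 24 h after dosing in primary HUVEC 3C cultures and fitted in both directions relative to DMSO; cytotoxicity was checked by SRB total-protein staining in parallel wells.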

[12] = read-out: Monocyte Chemoattractant Protein-1 (MCP1), CCL2 (gene 6347); assay: BSK_4H_MCP1: BioMAP Diversity Plus: 4H Assay for Monocyte Chemoattractant Protein-1 (MCP1) Biomarker Activity (AID 2283018); details: primary human endothelial cells (HUVEC); actives raise or lower the signal
Method in brief: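 Human umbilical vein endothelial cells (4H system) exposed to chemicals for 24 h in 96-well format. MCP-1 measured by ELISA; bidirectional fitting against DMSO, with SRB total-protein staining in parallel cultures for cytotoxicity.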

[13] = read-out: Human Leukocyte Antigen - DR isotype (HLADR), HLA-DRA (gene 3122); assay: BSK_3C_HLADR: BioMAP Diversity Plus: 3C Assay for Human Leukocyte Antigen - DR isotype (HLADR) Biomarker Activity (AID 2283019); details: primary human endothelial cells (HUVEC); actives raise or lower the signal;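 on outcome: ELISA of cell-surface HLA-DR on HUVEC 24 h after dosing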
Method in brief: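 Bidirectional fitting against DMSO was applied to the HLA-DR ELISA signal from human umbilical vein endothelial cells, 24 h post-dose. Cytotoxicity came from parallel SRB total-protein staining; 3C proliferation was counted by SRB at 48 h.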

[14] = molecular target: human Peroxisome Proliferator-activated Receptor alpha (PPARa), PPARA (gene 5465) (UniProt Q07869); assay: ATG_PPARa_TRANS: Attagene TRANS-FACTORIAL HepG2 Assay for human Peroxisome Proliferator-activated Receptor alpha (PPARa) (AID 2283001; active means hit-call score of the fitted dose curve at least 0.9, where 1 is the maximum)
Method in brief: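 Gain-of-signal endpoint: reporter mRNA induction relative to DMSO, detected by fluorescent RT-PCR and capillary electrophoresis. HepG2 cells transiently carried GAL4-UAS-driven reporter units plus NR-Gal4 fusion; exposure lasted 24 h.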

[15] = molecular target: human Retinoic Acid Receptor beta (RARb), RARB (gene 5915) (UniProt P10826); assay: ATG_RARb_TRANS: Attagene TRANS-FACTORIAL HepG2 Assay for human Retinoic Acid Receptor beta (AID 2283004; active means hit-call score of the fitted dose curve at least 0.9, where 1 is the maximum)
Method in brief: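 Induction of reporter mRNA from a chimeric RARb-Gal4 construct was measured by RT-PCR, FAM labelling, HpaI digestion and capillary electrophoresis. Measurements followed 24 h compound treatment of transiently transfected human HepG2 liver cells, with DMSO as baseline.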

[16] = molecular target: Retinoic acid receptor alpha (Homo sapiens) (UniProt P10276); assay: ATG_RARa_TRANS: Attagene TRANS-FACTORIAL HepG2 Assay for human Retinoic Acid Receptor alpha (RARa) (AID 2283005; active means hit-call score of the fitted dose curve at least 0.9, where 1 is the maximum)
Method in brief: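 HepG2 cells transiently transfected with multiple reporter units expressing chimeric RARα-GAL4 fusion, with GAL4-UAS-driven reporters. After 24 h compound exposure, reporter mRNA induction quantified by RT-PCR and capillary electrophoresis with fluorescent labeling; gain-of-signal fitted relative to DMSO control.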

[17] = molecular target: human Retinoic Acid Receptor gamma (RARg), RARG (gene 5916) (UniProt P13631); assay: ATG_RARg_TRANS: Attagene TRANS-FACTORIAL HepG2 Assay for human Retinoic Acid Receptor gamma (RARg) (AID 2283009; active means hit-call score of the fitted dose curve at least 0.9, where 1 is the maximum)
Method in brief: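 HepG2 transiently transfected with GAL4-UAS reporter units and chimeric NR-Gal4 constructs; 24 h compound exposure. Reporter mRNA quantified by RT-PCR, FAM labeling, HpaI digestion and capillary electrophoresis; gain-of-signal versus DMSO.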

[18] = molecular target: human RAR-related Orphan Receptor beta (RORb), RORB (gene 6096) (UniProt Q92753); assay: ATG_RORb_TRANS: Attagene TRANS-FACTORIAL HepG2 Assay for human RAR-related Orphan Receptor beta (RORb) (AID 2283010; active means hit-call score of the fitted dose curve at least 0.9, where 1 is the maximum)
Method in brief: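 HepG2 cells transiently transfected with GAL4-UAS reporter units expressing chimeric NR-Gal4 protein; reporter mRNA measured 24 h after dosing by RT-PCR, 6-FAM labelling and capillary electrophoresis. Gain-of-signal fitted relative to DMSO baseline.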

[19] = molecular target: human Thyroid Receptor alpha (THRa1), THRA (gene 7067) (UniProt P10827); assay: ATG_THRa1_TRANS: Attagene TRANS-FACTORIAL HepG2 Assay for human Thyroid Receptor alpha (THRa1) (AID 2283014; active means hit-call score of the fitted dose curve at least 0.9, where 1 is the maximum)
Method in brief: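 Transcripts from GAL4-UAS-driven reporters, measured after 24 h compound exposure by RT-PCR plus capillary electrophoresis of 6-FAM-labeled fragments, were fitted for gain of signal relative to DMSO. Cells: transiently transfected HepG2 expressing NR-Gal4 chimeras.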

[20] = read-out: E-selectin (Homo sapiens) (UniProt P16581); assay: BSK_3C_Eselectin: BioMAP Diversity Plus: 3C Assay for Eselectin Biomarker Activity (AID 2283015); details: primary human endothelial cells (HUVEC); actives raise or lower the signal;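 further: cell surface E-selectin protein quantified by ELISA 24 h after dosing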
Method in brief: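 E-selectin ELISA readout, fitted bidirectionally relative to DMSO, taken 24 h post-dosing in HUVEC cultures of the 3C system. Overt cytotoxicity tracked with sulforhodamine B staining of parallel wells.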

Sequence of human Retinoic Acid Receptor gamma (RARg), RARG (gene 5916) (P13631 whole entry, looked up, the tested form may be a part): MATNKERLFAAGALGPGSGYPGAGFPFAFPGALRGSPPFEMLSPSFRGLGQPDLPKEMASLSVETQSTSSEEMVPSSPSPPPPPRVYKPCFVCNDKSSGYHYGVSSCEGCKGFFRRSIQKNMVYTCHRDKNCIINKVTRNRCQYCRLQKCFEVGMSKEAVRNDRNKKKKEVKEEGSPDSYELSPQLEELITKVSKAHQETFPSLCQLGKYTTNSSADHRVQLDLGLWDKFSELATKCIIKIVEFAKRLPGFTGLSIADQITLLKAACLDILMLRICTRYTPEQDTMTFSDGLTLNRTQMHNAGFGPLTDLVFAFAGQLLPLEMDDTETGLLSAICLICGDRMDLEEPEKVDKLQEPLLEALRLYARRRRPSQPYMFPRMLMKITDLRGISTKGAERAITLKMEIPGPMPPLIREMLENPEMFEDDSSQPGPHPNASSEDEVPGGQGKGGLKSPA
Sequence of Retinoic acid receptor RXR-alpha (Homo sapiens) (P19793 whole entry, looked up, the tested form may be a part): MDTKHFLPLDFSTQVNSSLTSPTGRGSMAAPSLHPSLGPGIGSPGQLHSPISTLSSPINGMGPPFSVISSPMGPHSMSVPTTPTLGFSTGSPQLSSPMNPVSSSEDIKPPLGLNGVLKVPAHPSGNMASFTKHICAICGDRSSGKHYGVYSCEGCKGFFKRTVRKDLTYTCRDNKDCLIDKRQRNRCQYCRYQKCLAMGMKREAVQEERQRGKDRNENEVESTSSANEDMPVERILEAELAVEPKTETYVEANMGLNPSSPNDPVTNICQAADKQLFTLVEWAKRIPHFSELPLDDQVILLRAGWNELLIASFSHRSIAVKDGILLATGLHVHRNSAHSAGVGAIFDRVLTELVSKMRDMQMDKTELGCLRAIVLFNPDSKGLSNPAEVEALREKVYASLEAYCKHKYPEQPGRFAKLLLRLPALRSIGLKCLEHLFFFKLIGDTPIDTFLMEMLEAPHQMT
Sequence of human Peroxisome Proliferator-activated Receptor delta (PPARd), PPARD (gene 5467) (Q03181 whole entry, looked up, the tested form may be a part): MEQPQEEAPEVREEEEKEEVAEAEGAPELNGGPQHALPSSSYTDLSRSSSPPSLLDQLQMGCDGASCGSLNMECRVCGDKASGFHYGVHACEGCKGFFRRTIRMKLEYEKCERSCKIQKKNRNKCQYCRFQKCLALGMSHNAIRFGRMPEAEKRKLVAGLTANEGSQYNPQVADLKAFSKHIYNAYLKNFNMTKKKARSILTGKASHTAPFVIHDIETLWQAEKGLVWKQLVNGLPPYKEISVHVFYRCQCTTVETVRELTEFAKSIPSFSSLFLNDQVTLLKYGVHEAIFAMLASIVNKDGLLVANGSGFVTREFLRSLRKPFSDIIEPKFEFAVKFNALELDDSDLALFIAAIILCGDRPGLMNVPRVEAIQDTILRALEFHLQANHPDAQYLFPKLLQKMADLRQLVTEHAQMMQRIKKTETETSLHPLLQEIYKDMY
Sequence of human Retinoid X Receptor beta (RXRb), RXRB (gene 6257) (P28702 whole entry, looked up, the tested form may be a part): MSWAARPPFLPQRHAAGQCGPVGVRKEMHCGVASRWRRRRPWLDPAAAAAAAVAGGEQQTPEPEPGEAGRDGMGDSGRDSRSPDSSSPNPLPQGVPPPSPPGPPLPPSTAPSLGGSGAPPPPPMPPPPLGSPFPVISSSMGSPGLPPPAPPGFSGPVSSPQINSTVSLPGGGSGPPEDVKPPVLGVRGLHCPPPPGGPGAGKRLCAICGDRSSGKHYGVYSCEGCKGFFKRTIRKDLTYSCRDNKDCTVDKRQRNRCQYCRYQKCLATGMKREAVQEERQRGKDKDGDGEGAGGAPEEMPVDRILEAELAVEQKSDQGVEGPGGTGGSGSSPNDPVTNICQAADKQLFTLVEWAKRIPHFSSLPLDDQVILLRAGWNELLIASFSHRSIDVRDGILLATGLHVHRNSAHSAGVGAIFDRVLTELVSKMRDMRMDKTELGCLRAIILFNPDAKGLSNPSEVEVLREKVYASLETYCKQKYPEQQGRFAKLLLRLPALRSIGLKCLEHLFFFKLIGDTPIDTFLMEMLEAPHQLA
Sequence of Nuclear receptor subfamily 1 group I member 2 (Homo sapiens) (O75469 whole entry, looked up, the tested form may be a part): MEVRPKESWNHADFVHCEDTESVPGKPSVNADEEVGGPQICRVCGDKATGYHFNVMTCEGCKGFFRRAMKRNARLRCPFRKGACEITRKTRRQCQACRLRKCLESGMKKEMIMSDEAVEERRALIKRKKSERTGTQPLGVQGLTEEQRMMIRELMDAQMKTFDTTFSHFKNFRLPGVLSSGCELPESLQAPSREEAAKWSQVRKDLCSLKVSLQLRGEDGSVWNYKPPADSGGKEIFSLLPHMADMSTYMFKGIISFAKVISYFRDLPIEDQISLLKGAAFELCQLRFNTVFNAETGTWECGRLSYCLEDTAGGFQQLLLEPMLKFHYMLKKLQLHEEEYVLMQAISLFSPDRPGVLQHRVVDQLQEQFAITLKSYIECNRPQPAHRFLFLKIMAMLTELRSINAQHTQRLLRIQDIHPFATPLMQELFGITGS
Sequence of human Peroxisome Proliferator-activated Receptor alpha (PPARa), PPARA (gene 5465) (Q07869 whole entry, looked up, the tested form may be a part): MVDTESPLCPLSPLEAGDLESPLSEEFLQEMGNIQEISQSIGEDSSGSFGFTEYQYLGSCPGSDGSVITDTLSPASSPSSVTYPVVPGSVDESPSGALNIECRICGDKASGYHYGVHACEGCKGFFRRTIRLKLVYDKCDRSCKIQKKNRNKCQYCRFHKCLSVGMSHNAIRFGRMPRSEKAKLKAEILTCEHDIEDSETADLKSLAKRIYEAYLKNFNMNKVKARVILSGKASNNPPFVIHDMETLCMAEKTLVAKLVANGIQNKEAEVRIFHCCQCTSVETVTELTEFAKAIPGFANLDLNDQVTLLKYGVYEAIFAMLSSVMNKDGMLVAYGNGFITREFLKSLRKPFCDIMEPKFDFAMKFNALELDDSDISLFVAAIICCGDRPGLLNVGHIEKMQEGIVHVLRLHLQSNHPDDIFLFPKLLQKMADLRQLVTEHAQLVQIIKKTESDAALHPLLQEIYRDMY
Sequence of human RAR-related Orphan Receptor beta (RORb), RORB (gene 6096) (Q92753 whole entry, looked up, the tested form may be a part): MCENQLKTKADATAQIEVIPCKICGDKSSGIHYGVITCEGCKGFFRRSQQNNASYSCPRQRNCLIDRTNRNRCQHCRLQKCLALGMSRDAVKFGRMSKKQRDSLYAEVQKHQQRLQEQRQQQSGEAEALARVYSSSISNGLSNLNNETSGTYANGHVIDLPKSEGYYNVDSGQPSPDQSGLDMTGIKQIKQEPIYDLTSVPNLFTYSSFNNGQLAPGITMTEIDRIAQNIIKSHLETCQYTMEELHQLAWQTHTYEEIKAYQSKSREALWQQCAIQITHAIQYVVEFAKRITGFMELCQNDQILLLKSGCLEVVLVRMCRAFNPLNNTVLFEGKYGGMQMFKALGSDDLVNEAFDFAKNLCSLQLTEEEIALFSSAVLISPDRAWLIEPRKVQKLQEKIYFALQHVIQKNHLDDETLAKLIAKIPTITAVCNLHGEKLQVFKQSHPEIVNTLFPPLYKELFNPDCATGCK
Sequence of human RAR-related Orphan Receptor gamma (RORg), RORC (gene 6097) (P51449 whole entry, looked up, the tested form may be a part): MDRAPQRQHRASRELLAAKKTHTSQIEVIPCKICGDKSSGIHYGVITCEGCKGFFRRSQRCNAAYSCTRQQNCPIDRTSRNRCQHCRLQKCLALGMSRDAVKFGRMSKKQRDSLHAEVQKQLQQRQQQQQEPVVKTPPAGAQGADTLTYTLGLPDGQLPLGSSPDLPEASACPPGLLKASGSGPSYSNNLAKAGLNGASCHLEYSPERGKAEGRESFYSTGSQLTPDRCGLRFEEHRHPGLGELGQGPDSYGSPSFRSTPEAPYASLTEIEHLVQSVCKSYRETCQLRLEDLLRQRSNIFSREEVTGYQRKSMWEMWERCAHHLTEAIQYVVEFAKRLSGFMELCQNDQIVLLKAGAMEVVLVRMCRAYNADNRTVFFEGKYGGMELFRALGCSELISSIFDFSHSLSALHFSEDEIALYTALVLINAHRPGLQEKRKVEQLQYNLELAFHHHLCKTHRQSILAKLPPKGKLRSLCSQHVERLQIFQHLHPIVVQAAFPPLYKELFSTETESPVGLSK
Sequence of Peroxisome proliferator-activated receptor gamma (Homo sapiens) (P37231 whole entry, looked up): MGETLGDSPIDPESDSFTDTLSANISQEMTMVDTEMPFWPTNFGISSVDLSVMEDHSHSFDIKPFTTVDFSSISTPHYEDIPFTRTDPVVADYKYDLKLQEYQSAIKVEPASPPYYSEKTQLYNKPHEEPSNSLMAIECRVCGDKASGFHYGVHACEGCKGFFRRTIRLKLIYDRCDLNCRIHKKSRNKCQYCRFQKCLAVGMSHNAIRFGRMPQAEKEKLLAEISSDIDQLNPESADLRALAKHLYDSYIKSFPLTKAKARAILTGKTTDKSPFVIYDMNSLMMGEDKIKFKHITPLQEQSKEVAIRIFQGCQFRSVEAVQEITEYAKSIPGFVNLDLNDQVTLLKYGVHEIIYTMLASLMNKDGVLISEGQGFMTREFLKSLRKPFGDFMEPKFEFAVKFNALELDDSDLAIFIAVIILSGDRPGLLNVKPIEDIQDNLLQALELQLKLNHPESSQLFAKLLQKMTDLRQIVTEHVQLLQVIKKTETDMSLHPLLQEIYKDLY
Sequence of E-selectin (Homo sapiens) (P16581 whole entry, looked up): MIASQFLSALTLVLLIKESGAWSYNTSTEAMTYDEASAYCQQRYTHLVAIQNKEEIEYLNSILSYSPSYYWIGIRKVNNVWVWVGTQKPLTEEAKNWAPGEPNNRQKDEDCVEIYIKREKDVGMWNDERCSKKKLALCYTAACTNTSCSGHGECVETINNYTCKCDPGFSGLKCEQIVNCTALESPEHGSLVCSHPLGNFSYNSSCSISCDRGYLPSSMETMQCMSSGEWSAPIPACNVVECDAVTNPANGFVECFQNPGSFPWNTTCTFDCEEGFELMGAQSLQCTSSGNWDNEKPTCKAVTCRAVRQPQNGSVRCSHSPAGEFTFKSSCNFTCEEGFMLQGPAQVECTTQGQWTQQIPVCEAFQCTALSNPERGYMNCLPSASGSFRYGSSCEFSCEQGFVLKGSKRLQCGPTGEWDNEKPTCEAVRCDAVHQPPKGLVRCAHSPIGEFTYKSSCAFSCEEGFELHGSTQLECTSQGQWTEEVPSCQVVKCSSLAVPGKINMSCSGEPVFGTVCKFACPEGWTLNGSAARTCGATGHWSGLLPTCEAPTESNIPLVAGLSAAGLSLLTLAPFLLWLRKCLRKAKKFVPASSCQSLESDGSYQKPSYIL

CCCO[Si](OCCC)(OCCC)OCCC
outcome [1]: inactive | outcome [2]: inactive | outcome [3]: inactive | outcome [4]: inactive | outcome [5]: inactive | outcome [6]: inactive | outcome [7]: inactive | outcome [8]: inactive | outcome [9]: inactive | outcome [10]: inactive | outcome [11]: inactive | outcome [12]: inactive | outcome [13]: inactive

C[C@]12CC[C@@H]3c4ccc(O)cc4CC[C@H]3[C@@H]1CC[C@@H]2O
AC50 [1]: 20 µM (active) | outcome [14]: inactive | outcome [2]: inactive | outcome [3]: inactive | outcome [15]: inactive | outcome [16]: inactive | AC50 [4]: 8.41 µM (active) | outcome [5]: inactive | AC50 [6]: 5.7 µM (active) and 3.83 µM (active) and 4.54 µM (active) | outcome [6]: inactive | outcome [17]: inactive | outcome [18]: inactive | outcome [7]: inactive | outcome [8]: inactive | outcome [9]: inactive | outcome [19]: inactive | outcome [10]: inactive | AC50 [11]: 12.2 µM (active) | AC50 [12]: 9.45 µM (active) | AC50 [13]: 16.1 µM (active)

CC(C)CCCC(C)(C)O
outcome [1]: inactive | outcome [2]: inactive | outcome [3]: inactive | outcome [4]: inactive | outcome [6]: inactive | outcome [18]: inactive | outcome [7]: inactive | outcome [9]: inactive | outcome [10]: inactive | outcome [11]: inactive | outcome [12]: inactive | outcome [13]: inactive

CC(C)(CO)CO
outcome [1]: inactive | outcome [2]: inactive | outcome [3]: inactive | outcome [4]: inactive | outcome [7]: inactive | outcome [20]: inactive | outcome [10]: inactive | outcome [11]: inactive | outcome [12]: inactive | outcome [13]: inactive

CC(=O)c1ccc(C)cc1
outcome [1]: inactive | outcome [14]: inactive | outcome [3]: inactive | outcome [4]: inactive | outcome [9]: inactive | outcome [10]: inactive | outcome [11]: inactive | outcome [12]: inactive | outcome [13]: inactive

C=CC(=O)OCC(CO)(COC(=O)C=C)COC(=O)C=C
AC50 [1]: 0.41 µM (active) | outcome [14]: inactive | outcome [2]: inactive | AC50 [3]: 0.574 µM (active) | AC50 [4]: 0.131 µM (active) | outcome [9]: inactive | AC50 [10]: 0.898 µM (active) | AC50 [11]: 0.185 µM (active) | AC50 [12]: 0.333 µM (active) | AC50 [13]: 0.135 µM (active)

O=C(c1ccc(OCCN2CCCCC2)cc1)c1c(-c2ccc(O)cc2)sc2cc(O)ccc12
AC50 [1]: 34.4 µM (active) | outcome [14]: inactive | outcome [2]: inactive | AC50 [3]: 38.2 µM (active) | AC50 [4]: 12.9 µM (active) | AC50 [6]: 1.97 µM (active) and 3.44 µM (active) | outcome [6]: inactive | outcome [7]: inactive | outcome [8]: inactive | outcome [9]: inactive | AC50 [10]: 31.2 µM (active) | AC50 [11]: 27.3 µM (active) | AC50 [12]: 22.1 µM (active) | AC50 [13]: 17.4 µM (active)

CCOC(=O)C=Cc1ccccc1
outcome [1]: inactive | outcome [14]: inactive | outcome [3]: inactive | outcome [4]: inactive | AC50 [5]: 25.4 µM (active) | AC50 [6]: 30.8 µM (active) | outcome [17]: inactive | outcome [18]: inactive | outcome [10]: inactive | outcome [11]: inactive | outcome [12]: inactive | outcome [13]: inactive

— PubChem BioAssay (EPA / NIEHS)
